In PubChem BioAssay (EPA / NIEHS):
Inconclusive results are not listed. The source made the active and inactive calls. The calls were made as follows, unless noted: active = hit-call score of the fitted dose curve at least 0.9, where 1 is the maximum; inactive = score below 0.9.

Key:
[1] = ACEA_ER_80hr: ACEA Biosciences xCELLigence Real-Time Cell Analysis on Estrogen Receptor Agonism for Proliferation (AID 2282667; active = hit-call score of the fitted dose curve at least 0.9, where 1 is the maximum); settings: T47D proliferation, impedance (xCELLigence), 80 h
Summary of the method: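 T-47D cells monitored by electrical impedance (xCELLigence) with compound present throughout; 80 h timepoint, positive-direction fitting versus DMSO. Eight-point 1:4 dilutions from 100 uM final, duplicate plates.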

[2] = ATG_CRE_CIS: Attagene CIS-FACTORIAL HepG2 Assay for human cAMP Responsive Element (CRE) binding protein 3 (AID 2282926); settings: HepG2 CRE cis-reporter, Attagene multiplexed mRNA; actives raise or lower the signal
Summary of the method: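 Induced reporter mRNA from a CRE cis element, measured in HepG2 among many multiplexed units at 24 h. Detection used RT-PCR plus capillary electrophoresis of fluorescent fragments; DMSO served as negative control.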

[3] = biological target: CCAAT/enhancer-binding protein beta (Homo sapiens) (UniProt P17676); test: ATG_C_EBP_CIS: Attagene CIS-FACTORIAL HepG2 Assay for human CCAAT/Enhancer Binding Protein (C/EBP) beta (AID 2282927); settings: HepG2 Attagene cis-factorial transcription factor reporter; actives raise or lower the signal
CCAAT/enhancer-binding protein beta (Homo sapiens), sequence (P17676 whole entry, looked up): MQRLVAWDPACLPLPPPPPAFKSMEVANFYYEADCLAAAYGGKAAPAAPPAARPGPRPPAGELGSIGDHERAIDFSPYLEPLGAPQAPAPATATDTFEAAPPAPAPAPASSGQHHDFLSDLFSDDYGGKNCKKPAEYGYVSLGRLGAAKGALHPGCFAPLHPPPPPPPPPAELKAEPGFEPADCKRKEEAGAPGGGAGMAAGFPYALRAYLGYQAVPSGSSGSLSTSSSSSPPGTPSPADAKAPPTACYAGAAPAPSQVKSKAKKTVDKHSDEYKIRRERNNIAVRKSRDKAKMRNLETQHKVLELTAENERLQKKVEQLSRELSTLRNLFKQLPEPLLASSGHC
Summary of the method: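 RT-PCR/capillary electrophoresis fluorescence of reporter mRNA, 24 h post-dose, in HepG2 cells carrying transfected cis-promoter reporter units. Bidirectional curve fitting against DMSO baseline captures gain or loss of signal.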

[4] = ATG_CMV_CIS: Attagene CIS-FACTORIAL HepG2 Assay for human CMV (Internal Marker) (AID 2282928); settings: HepG2 CMV promoter reporter, transcription factor profiling; actives raise or lower the signal;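 also: endpoint acts as a background internal control marker rather than a target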
Summary of the method: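 Readout: fluorescent reporter cDNA fragments separated by capillary electrophoresis after RT-PCR and HpaI cut. Cells: HepG2 carrying transfected cis-promoter reporter constructs, dosed 24 h. Endpoint serves as background internal-marker control, fit bidirectionally versus DMSO.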

[5] = ATG_DR4_LXR_CIS: Attagene CIS-FACTORIAL HepG2 Assay for human Liver X Receptor (LXR), DR4 submotif (AID 2282929); settings: HepG2 Attagene DR4 cis-reporter, mRNA transcription; actives raise or lower the signal
Summary of the method: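 DR4 cis-reporter in HepG2, 24 h exposure. Detection: RT-PCR, 6-FAM labelling, CE fragment analysis. Endpoint fitted bidirectionally, DMSO = baseline.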

[6] = biological target: Aryl hydrocarbon receptor (Homo sapiens) (UniProt P35869); test: ATG_Ahr_CIS: Attagene CIS-FACTORIAL HepG2 Assay for human Aryl Hydrocarbon Receptor (Ahr) (AID 2282930); settings: HepG2 AhR cis-factorial reporter transcription; actives raise or lower the signal
Aryl hydrocarbon receptor (Homo sapiens), sequence (P35869 whole entry, looked up): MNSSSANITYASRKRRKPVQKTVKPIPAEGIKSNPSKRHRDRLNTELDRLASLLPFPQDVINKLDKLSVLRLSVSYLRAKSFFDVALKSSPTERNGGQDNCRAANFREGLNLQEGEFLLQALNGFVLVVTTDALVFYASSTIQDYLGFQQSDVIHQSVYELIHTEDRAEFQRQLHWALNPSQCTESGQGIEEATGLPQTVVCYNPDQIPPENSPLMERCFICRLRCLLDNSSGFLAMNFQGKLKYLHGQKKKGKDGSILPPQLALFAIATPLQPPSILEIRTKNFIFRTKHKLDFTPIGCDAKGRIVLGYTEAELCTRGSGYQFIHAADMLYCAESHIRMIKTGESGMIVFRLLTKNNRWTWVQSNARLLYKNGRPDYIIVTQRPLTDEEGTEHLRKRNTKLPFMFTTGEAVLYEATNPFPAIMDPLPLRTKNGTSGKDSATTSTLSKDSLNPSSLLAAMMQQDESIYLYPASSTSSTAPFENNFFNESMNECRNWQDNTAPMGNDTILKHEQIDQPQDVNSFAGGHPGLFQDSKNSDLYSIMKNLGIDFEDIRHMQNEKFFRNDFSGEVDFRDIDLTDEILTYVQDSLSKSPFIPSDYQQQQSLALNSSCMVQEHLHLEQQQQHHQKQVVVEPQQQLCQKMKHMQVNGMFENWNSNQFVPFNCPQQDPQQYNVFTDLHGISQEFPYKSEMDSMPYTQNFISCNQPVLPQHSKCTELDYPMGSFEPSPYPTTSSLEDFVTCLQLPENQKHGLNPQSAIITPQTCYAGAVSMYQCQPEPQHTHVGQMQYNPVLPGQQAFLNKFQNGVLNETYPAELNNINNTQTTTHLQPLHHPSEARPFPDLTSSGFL
Summary of the method: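 HepG2 cells transiently transfected with cis-element-driven multiplexed reporter transcription units; endogenous transcription factor activity measured as reporter mRNA 24 h after dosing. RT-PCR, 6-FAM labelling, HpaI digestion, capillary electrophoresis; bidirectional fitting versus DMSO baseline.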

[7] = ATG_AP_1_CIS: Attagene CIS-FACTORIAL HepG2 Assay for human Activator Protein 1 (AP-1) (AID 2282931); settings: HepG2 Attagene cis-factorial AP-1 reporter mRNA; actives raise or lower the signal
Summary of the method: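 Cis-regulated reporter units transiently expressed in HepG2 report endogenous transcription-factor activity. Signal: reporter mRNA at 24 h, via RT-PCR and fluorescent capillary electrophoresis. Endpoint derived by bidirectional fitting, DMSO as negative control.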

[8] = ATG_AP_2_CIS: Attagene CIS-FACTORIAL HepG2 Assay for human Activator Protein 2 (AP-2) (AID 2282932); settings: HepG2 AP-2 cis-reporter, Attagene transcription factor profiling; actives raise or lower the signal
Summary of the method: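 Cells (HepG2) transfected with promoter-driven reporter constructs, treated 24 h. Total RNA reverse-transcribed, reporter cDNA PCR-amplified, FAM-labelled by primer extension, digested, resolved by capillary electrophoresis. Activity fitted both directions versus DMSO.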

[9] = ATG_BRE_CIS: Attagene CIS-FACTORIAL HepG2 Assay for human Bone Morphogenetic Protein (BMP) Response Element (BRE) (AID 2282933); settings: HepG2 BMP response element reporter, Attagene transcription factor profiling; actives raise or lower the signal
Summary of the method: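 Gain- or loss-of-signal was derived by bidirectional fitting against DMSO controls. The signal came from reporter mRNA, measured by RT-PCR and capillary electrophoresis, in HepG2 cells transiently carrying multiple reporter units and dosed for 24 h.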

[10] = biological target: Retinoic acid receptor alpha (Homo sapiens) (UniProt P10276); test: ATG_DR5_RAR_CIS: Attagene CIS-FACTORIAL HepG2 Assay for human Retinoic Acid Receptor Alpha (RARE), DR5 submotif (AID 2282934); settings: HepG2 Attagene cis-factorial RARE DR5 reporter, mRNA; actives raise or lower the signal;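 as to AC50: reporter responds to endogenous RAR alpha beta and gamma in HepG2 not RARA alone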
Retinoic acid receptor alpha (Homo sapiens), sequence (P10276 whole entry, looked up): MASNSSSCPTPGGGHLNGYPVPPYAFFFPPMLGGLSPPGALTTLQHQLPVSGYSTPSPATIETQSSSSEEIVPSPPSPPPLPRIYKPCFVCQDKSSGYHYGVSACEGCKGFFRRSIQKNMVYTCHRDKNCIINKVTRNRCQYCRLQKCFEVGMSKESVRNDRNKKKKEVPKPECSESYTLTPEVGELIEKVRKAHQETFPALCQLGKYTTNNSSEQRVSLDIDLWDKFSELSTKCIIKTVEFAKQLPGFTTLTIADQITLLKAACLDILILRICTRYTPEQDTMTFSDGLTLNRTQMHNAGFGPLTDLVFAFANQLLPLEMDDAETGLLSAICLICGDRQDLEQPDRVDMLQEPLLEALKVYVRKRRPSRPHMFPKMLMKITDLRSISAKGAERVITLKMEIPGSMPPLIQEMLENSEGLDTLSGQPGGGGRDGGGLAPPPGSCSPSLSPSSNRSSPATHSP
Summary of the method: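 HepG2 cells transiently transfected with multiplexed reporter units under cis (DR5 RARE) promoters, so endogenous transcription factor activity is measured. After 24 h compound exposure, reporter mRNA is quantified by RT-PCR with fluorescent labelling and capillary electrophoresis; bidirectional fitting versus DMSO.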

[11] = biological target: Transcription factor E2F1 (Homo sapiens) (UniProt Q01094); test: ATG_E2F_CIS: Attagene CIS-FACTORIAL HepG2 Assay for human E2F Transcription Factor 1 (AID 2282935); settings: HepG2 Attagene cis-reporter, E2F reporter RNA transcripts; actives raise or lower the signal
Transcription factor E2F1 (Homo sapiens), sequence (Q01094 whole entry, looked up): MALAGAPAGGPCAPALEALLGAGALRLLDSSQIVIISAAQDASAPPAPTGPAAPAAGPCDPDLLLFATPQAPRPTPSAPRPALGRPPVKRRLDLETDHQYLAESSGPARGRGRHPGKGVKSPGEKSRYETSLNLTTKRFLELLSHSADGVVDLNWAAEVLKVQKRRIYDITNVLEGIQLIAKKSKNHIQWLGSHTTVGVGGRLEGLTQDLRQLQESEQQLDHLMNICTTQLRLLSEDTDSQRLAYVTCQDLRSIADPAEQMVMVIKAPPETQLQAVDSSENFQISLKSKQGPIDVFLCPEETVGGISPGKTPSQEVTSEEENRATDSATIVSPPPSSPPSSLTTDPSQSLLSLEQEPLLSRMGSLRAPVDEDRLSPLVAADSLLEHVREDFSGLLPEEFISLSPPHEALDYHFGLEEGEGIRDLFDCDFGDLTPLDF
Summary of the method: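 First, HepG2 cells were transfected with reporter transcription units. Next, they were dosed for 24 h. Then RNA was isolated, converted to cDNA, PCR-amplified, FAM-labeled, HpaI-digested and analyzed by capillary electrophoresis.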

[12] = ATG_E_Box_CIS: Attagene CIS-FACTORIAL HepG2 Assay for human Enhancer Box (E-box) (AID 2282936); settings: HepG2 E-box cis-reporter transcription, actives raise or lower the signal
Summary of the method: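 Endogenous transcription factor activity was sensed in human HepG2 liver cells through transfected cis-promoter reporter units. After 24 h of dosing, total RNA was reverse-transcribed and reporter cDNA resolved by capillary electrophoresis.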

[13] = ATG_M_61_CIS: Attagene CIS-FACTORIAL HepG2 Assay for M61 Transcription Factor (Internal Marker) (AID 2282937); settings: HepG2 Attagene CIS-FACTORIAL M61 internal marker reporter; actives raise or lower the signal
Summary of the method: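 Background-control endpoint: HepG2 cells with cis-regulated reporter constructs, 24 h exposure, reporter mRNA detected via fluorescent primer extension and capillary electrophoresis; values from bidirectional fitting with DMSO baseline.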

[14] = ATG_EGR_CIS: Attagene CIS-FACTORIAL HepG2 Assay for human Early Growth Response 1 (EGR1) (AID 2282938); settings: HepG2 Attagene CIS-FACTORIAL EGR reporter mRNA; actives raise or lower the signal
Summary of the method: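 Endpoint derived by bidirectional fitting versus DMSO vehicle. Method: cis-promoter reporter units transfected into HepG2, 24 h dosing, RNA isolation, RT-PCR with 6-FAM primer extension and HpaI digestion, then capillary electrophoresis fluorescence detection.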

[15] = ATG_M_19_CIS: Attagene CIS-FACTORIAL HepG2 Assay for M19 Transcription Factor (Internal Marker) (AID 2282939); settings: HepG2 Attagene CIS-FACTORIAL M19 internal marker reporter; actives raise or lower the signal
Summary of the method: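 Following a 24 h exposure, RNA from transfected HepG2 cells was reverse-transcribed, PCR-amplified with reporter-specific primers, end-labelled with 6-FAM and HpaI-digested before capillary separation. Values represent gain or loss versus DMSO.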

[16] = ATG_ERE_CIS: Attagene CIS-FACTORIAL HepG2 Assay for Estrogen Response Element (ERE) (AID 2282940); settings: HepG2 ERE cis-reporter, Attagene RNA transcript; actives raise or lower the signal
Summary of the method: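 HepG2, transient cis-reporter units, 24 h exposure. RNA isolated, oligo(dT) RT, reporter-specific PCR, FAM extension, HpaI cut, CE detection. Gain/loss-of-signal vs DMSO.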

[17] = ATG_Ets_CIS: Attagene CIS-FACTORIAL HepG2 Assay for human Erythroblast Transformation Specific (ETS) (AID 2282941); settings: HepG2 ETS cis-reporter transcription, actives raise or lower the signal
Summary of the method: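 RT-PCR/capillary electrophoresis fluorescence read-out of reporter mRNA; HepG2 transient multi-reporter transfection; 24 h compound exposure; gain or loss of signal fitted bidirectionally relative to DMSO.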

[18] = biological target: Hepatocyte nuclear factor 3-beta (Homo sapiens) (UniProt Q9Y261); test: ATG_FoxA2_CIS: Attagene CIS-FACTORIAL HepG2 Assay for human Forkhead box A2 (FOXA2) (AID 2282942); settings: HepG2 cis-reporter transcription factor activity, 24 h; actives raise or lower the signal
Hepatocyte nuclear factor 3-beta (Homo sapiens), sequence (Q9Y261 whole entry, looked up): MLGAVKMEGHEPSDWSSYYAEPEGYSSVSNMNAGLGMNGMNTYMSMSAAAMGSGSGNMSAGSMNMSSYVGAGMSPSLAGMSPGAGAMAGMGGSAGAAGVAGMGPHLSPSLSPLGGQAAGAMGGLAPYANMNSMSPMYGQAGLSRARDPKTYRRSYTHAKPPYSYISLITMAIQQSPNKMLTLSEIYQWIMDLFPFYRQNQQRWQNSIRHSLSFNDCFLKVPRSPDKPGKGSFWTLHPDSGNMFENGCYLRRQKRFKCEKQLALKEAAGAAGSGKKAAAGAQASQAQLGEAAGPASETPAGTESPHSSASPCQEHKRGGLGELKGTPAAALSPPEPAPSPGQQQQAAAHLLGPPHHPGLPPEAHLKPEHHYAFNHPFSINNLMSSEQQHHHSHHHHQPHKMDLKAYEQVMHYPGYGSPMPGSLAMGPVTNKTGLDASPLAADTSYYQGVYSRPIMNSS
Summary of the method: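 Measured: reporter mRNA induction or loss in HepG2 transiently carrying multiple cis-regulated reporter units, 24 h after dosing. Quantified by RT-PCR plus capillary electrophoresis, normalised to DMSO.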

[19] = ATG_FoxO_CIS: Attagene CIS-FACTORIAL HepG2 Assay for human Forkhead box O (FoxO) (AID 2282943); settings: HepG2 Attagene cis-reporter, FoxO element, mRNA; actives raise or lower the signal
Summary of the method: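 HepG2 cells transiently transfected with cis-promoter-driven multiple reporter transcription units; 24 h after chemical dosing, reporter mRNA quantified by RT-PCR, fluorescent primer extension, HpaI digestion and capillary electrophoresis. Bidirectional fitting versus DMSO baseline.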

[20] = ATG_GATA_CIS: Attagene CIS-FACTORIAL HepG2 Assay for human GATA Binding Protein (AID 2282944); settings: HepG2 GATA cis-element reporter, Attagene multiplex mRNA; actives raise or lower the signal
Summary of the method: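 DMSO serves as negative control and baseline for bidirectional fitting of reporter mRNA changes. HepG2 cells bearing transiently transfected cis-promoter reporters were exposed 24 h; transcripts detected via RT-PCR and capillary electrophoresis.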

Measured: AC50

NC(O)(C(F)(F)F)C(F)(F)F
active: [6] 126 µM
inactive: [1] | [2] | [3] | [4] | [5] | [7] | [8] | [9] | [10] | [11] | [12] | [13] | [14] | [15] | [16] | [17] | [18] | [19] | [20]

COCCOCCC[Si](C)(O[Si](C)(C)C)O[Si](C)(C)C
active: [1] 0.437 µM | [5] 54.1 µM | [7] 1.53 µM | [8] 60.1 µM | [9] 9.13 µM | [10] 8.84 µM
inactive: [2] | [3] | [4] | [6] | [11] | [12] | [13] | [14] | [15] | [17] | [18] | [19] | [20]

CO[Si](C)(CCC(F)(F)C(F)(F)C(F)(F)C(F)(F)C(F)(F)C(F)(F)F)OC
inactive: [1] | [2] | [3] | [4] | [5] | [6] | [7] | [8] | [9] | [10] | [11] | [12] | [13] | [14] | [15] | [17] | [18] | [19] | [20]

FC(F)(F)C(F)(F)C(F)(F)C(F)(F)C(F)(F)C(F)(F)C(F)(F)CCI
inactive: [1] | [2] | [3] | [4] | [5] | [6] | [7] | [8] | [9] | [10] | [11] | [12] | [13] | [14] | [15] | [17] | [18] | [19] | [20]

CCn1c2ccccc2c2ccccc21
active: [4] 57.4 µM | [7] 164 µM | [9] 159 µM | [10] 25.8 µM
inactive: [1] | [2] | [3] | [5] | [6] | [8] | [11] | [12] | [13] | [14] | [15] | [16] | [17] | [18] | [19] | [20]

CC(C)=CCCC(C)O (stereo not given)
inactive: [1] | [2] | [3] | [4] | [5] | [6] | [7] | [8] | [9] | [10] | [11] | [12] | [13] | [14] | [15] | [16] | [17] | [19] | [20]

CCN(CC)c1ccc(C=O)c(O)c1
inactive: [1] | [2] | [3] | [4] | [6] | [7] | [8] | [9] | [10] | [11] | [12] | [13] | [14] | [15] | [16] | [17] | [19] | [20]
active: [5] 67.2 µM
